# From PubChem BioAssay (NCI)
# The panel holds about 83,000 compounds, 20% with a hit somewhere; the sample as a whole holds those more often.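 How to read the values: 0–100, growth inhibition (40 = 60% inhibited); 0, no net growth; -100 to 0, cell death (-40 = 40% of starting cells died; -100 = all dead).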 Unmarked numbers belong to inactive results. Calls of active or inactive are those of the source. How the source made its calls: active means growth percent below 10; inactive means the rest.
# Experiments:
# Experiment in all cases: NCI-60 one-dose screen, 48 h (100 = growth as untreated, 0 = no growth, -100 = all killed)
# Details in all cases: 10 µM unless noted
# [1] = system: T-47D breast
# [2] = system: BT-549 breast
# [3] = system: MDA-MB-435 melanoma
# [4] = system: SW-620 colon
# [5] = system: MCF7 breast
# [6] = system: HCT-116 colon
# [7] = system: HCC-2998 colon
# [8] = system: KM12 colon
# [9] = system: MDA-MB-468 breast
SMILES,growth [1],growth [2],growth [3],growth [4],growth [5],growth [6],growth [7],growth [8],growth [9]
C=C1CCC2C3(C)COC(c4ccccc4)OC3CCC2(C)C1CC(Sc1ccccc1)C1=CCOC1=O (centres undefined),33.1%,-19% (active),45.8%,14.8%,17%,4.36% (active),36.8%,47.5%,27.3%
O=C(/C=C/Nc1ccc(Cl)cc1)c1ccc2c(c1)Nc1ccccc1S2,62.1%,24.6%,55.1%,54.8%,40.1%,39.2%,44.2%,69.3%,43.4%
COc1ccc(NC(=O)Nc2ccc(OCc3ccc(F)cc3)cc2)cc1,84.7%,84.9%,83%,73.6%,57.6%,58.1%,90.8%,93.3%,77.5%
COc1c(F)ccc(C(=O)Nc2ccc3nc(NC(=O)C4CCCN(S(=O)(=O)C5CC5)C4)sc3c2)c1F (centres undefined),-5.4% (active),-8.29% (active),39.5%,78.7%,15.2%,32.2%,59.8%,44%,3.58% (active)
Cc1ccc(S(=O)(=O)c2nc(S(=O)(=O)c3ccc(C)cc3)c(N3CCN(C)CC3)s2)cc1,38%,43.4%,8.29% (active),36.1%,43.1%,46.9%,107%,76.4%,-15% (active)
C/C(=N\N=C1/C(=O)Nc2ccccc21)c1ccc2c(c1)Nc1ccccc1S2,26.8%,43.9%,-52.5% (active),63.5%,22.2%,16.2%,75.7%,66.4%,34.6%
